Among all 53,000 sequences or so, about 3,700 (7%) were called active. Only a selection was taken, and actives are over-represented in it overall. Values without a mark were called inactive.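 The calls were made as follows: active = gene knockdowns whose robust z-score for IL-1 alpha signal is at least 2 or at most -2, so actives lie on both sides; inactive = the rest.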
Assay: Components of the Cytosolic LPS Sensing Pathway: Gene Identification via Genome-wide siRNA Screen
Details: RAW264.7 macrophages, IL-1a HTRF, actives lie on both sides, screened at 100 nM (by protocol), cells primed 5 h with Pam3CSK4 first
Excerpt: Non-canonical inflammasome activation by cytosolic LPS is a critical component of the host response to Gram-negative bacterial infection, however we lack a comprehensive understanding of the cellular processes that control this pathway. Here we describe a genome-wide siRNA screen to identify genes regulating the mouse macrophage IL-1 alpha response to cytosolic LPS.
RAW264.7 cells were maintained in complete DMEM media, comprising DMEM with 4.5 g/L glucose, 10% FBS (Gemini Bio-Products, West Sacramento, CA), 2 mM Glutamine (Lonza) and 20 mM HEPES (Lonza), hereafter complete DMEM.
The RNAi screen was conducted in 384-well format using the Ambion Silencer Mouse Genome siRNA Library (#4391425), which consists of three unique, nonoverlapping, nonpooled siRNAs for each of 17,000 gene targets. siRNA reagents ([…]) were stamped into 384-well white flat-bottom microplates (Corning, 3570) using a Velocity11 VPrep liquid handling system (Agilent) integrated into a BioCel robotic platform (Agilent) in columns 1-22, leaving columns 23-24 empty for negative (Ambion, Negative control #1) and positive (mouse Casp4) controls, respectively. The median value of each plate's negative control column was used to normalize sample wells, and the positive control was used to assess transfection efficiency and assay performance.
Lipofectamine RNAiMAX Transfection Reagent ([…]; Invitrogen) was added in […] serum-free, antibiotic-free media to plate wells using a Thermo Scientific Matrix WellMate and Microplate Stacker. Plates were incubated for 45 min at room temperature to allow for the sufficient formation of siRNA-lipid complexes. Cells were seeded at a density of 1x10^4 cells per well in 20 microL media containing 20% (vol/vol) FBS without antibiotics. The final concentration of siRNA in each well was 100 nM. Cells were cultured for 48h at 37 degrees C in 5% CO2 before addition of […] of TLR ligand Pam3CSK4 for 5 hours. The medium was then removed, replaced with […] growth media and cell were transfected with […] of LipidA and TransIT-TKO (Mirus) for 24 hour. At the end of the LipidA treatment, […] of supernatant was transferred to a 384 Greiner Bio-one non-binding low volume plate and […] of IL-1a HTRF reagent (Cisbio, 62MIL1APEH) was added and incubated at room temperature overnight. The plates were read on an EnVision plate reader (PerkinElmer). Cell viability was measured by adding 20ul Cell Titer Glo to the original plate and running a luminescence read on the EnVision. The quantified IL-1a signal for each siRNA gene-targeted well was divided by the median of the negative control wells and multiplied by 100 to achieve a negative control normalized value for each well/siRNA. This normalized value was then used to generate a robust z-score by first taking the log of each value and then by subtracting the median and dividing by the […].

Sequence | z-score
CCUCAGCAAAUAUAUGGCATT against Ccdc7b | 0.0117
GGAGCAACAGCCAAAUACCTT against Hmgb4 | 2.39 (active)
CCAUUACAUCCAUUUGAUUTT against Cfap206 | 0.328
GGAUCACAUCGAGAAAACCTT against Utrn | -1.57
CCACCCACUAAACCUAAAUTT against Pcolce | 0.136
GGACGAGUGCCUGUUUUCATT against Med8 | 4.09 (active)
GGGUGAGAAAAUUCACGAGTT against Tubg2 | 0.536
GGAUGCUGUAACACUUUAUTT against Bcl6 | 3.31 (active)
GCACAUGCAUGGCUCUAAGTT against Hinfp | 0.779
GGCACUUAAGGAAAUUGGGTT against Bloc1s1 | -2.02 (active)
GGAUGAAGAAAACUGGCUUTT against Tsx | -0.764
CCCUAUCCUGUUCAUCUCUTT against Gpr50 | 2.83 (active)
GGUUCACGGGUUCUAAGAUTT against Eif1b | 2.35 (active)
GCUUAUGAGAUGAGUGAAUTT against Ccdc43 | -0.209
GGUAGGAUGAGUUGAAGAGTT against AF366264 | 0.0631
GGAAAACUCAUCAUACCAGTT against Ugt3a1 | 0.737
GGUCUUGGAGUUGCUAAUUTT against Med4 | 2.63 (active)
GCAAGAAGUAUUUUCAGUATT against Galnt4 | 1.34
GCUGUCUCGUCAUUUAAGATT against Dym | -0.461
GAUGCUCUCUGCUCUGAGATT against C030016D13Rik | -0.0555
GGACCUAAAGAUAAUAAGUTT against Pex3 | -0.481
GGGCGUGAUUUAUUUCUACTT against Mfsd6l | 1.45
GGCAUUCGAAGGGACAGAUTT against Arg2 | -2.06 (active)

Sequence | z-score
GCUAGGUGCUGCUACGAAATT against Tex13c3 | -0.0824
CGUGGAUAUCAGAAAGCAATT against Cfhr2 | -0.487
GCUUCAAUGAGGAGUAUCUTT against Smpdl3b | -0.617
CGUGCAUCCCUAUAUCCUATT against Panx2 | 0.343
CAAACUGGGUCCCAAUGAATT against Ndufa4 | 2.7 (active)
GCACAGAAAUAUUAAAGUCTT against Foxp4 | -1.7
GGAAGUUGGUUAUACUCGUTT against Lins1 | 0.822
GGGAAAGAUAAAUGUUUCCTT against Gucy1b1 | 1.89
GCUUUUUAUCCGUGUCGAUTT against 4930474N05Rik | 0.501
GGGUACAGUCCGAUACAGUTT against Nploc4 | -1.79
CCAACUGUGAUCAGUGAGCTT against Shank3 | -0.387
CCAAACCAGUGGAGUCCAUTT against Slc7a14 | -2.26 (active)
GGGAUUUUCAAAGUGAGAATT against Pmaip1 | -0.502
GGUGUAUUUUUUCACUGUUTT against Olfr339 | -1.52
GGCAACAAAAAAAUCCCAATT against Cd160 | -0.647
CCAAGGGUUGCUUCGAGCATT against Upk1a | -0.489
GGUGAAUAGAACAUCAUCUTT against Lrrc29 | -1.76
GGAGAAGGAUCUGAACGAGTT against Nog | -1.24
GGACUUCAGUUACAACCGGTT against Nr1h3 | -0.174
GGAAAUGUUGCCGUUGUCCTT against Mfsd8 | 2.13 (active)
GGACAAUUGAAUACCUAGATT against Hadha | 0.151
AGUCUCCAAAUGCAUUUAATT against Serpinb9g | -2.5 (active)
GCCACGAACAUGAUGUACATT against Slco3a1 | 0.229

Sequence | z-score
GCUUUACCUCCUAUUAAUATT against Rgs9bp | -0.91
GGGAACUGCACAAUACAAATT against Ccdc122 | 1.91
GGUCUUUGUUAAGAAUCCUTT against Myo1f | -0.496
GGAAAGGUCAAGAGAAUUUTT against Strn3 | -1.16
GGAGCCCAAAAAGAAGAAATT against Mrpl48 | 0.43
CGUAGAAGUUGAUGAGUCATT against Numb | -1.05
GCUCACAACAUGAGAGUCATT against Atp6v0e | -0.539
GGCAUCAUAAAGCCAGGCATT against Sybu | -2.42 (active)
GCCGACAGAUUGAAAUUCGTT against Supv3l1 | 2.79 (active)
GGACUUCGACAAACUGAAGTT against Zfp532 | 0.547
GGGAAUCAUUAAAUAGGAUTT against Arhgap26 | -0.163
GGCAAAUAUUCAGUUUGGATT against Scarb2 | -0.00406
CCAAAACAACCACAAGUAGTT against Zfp385c | -2.96 (active)
GGAAUUUGUGGAGAAACUATT against Gabbr1 | -0.232
CCUCAUUUCAACCAUUCACTT against Lyzl6 | -2.36 (active)
GGCAUUCAAAAGGUAAAAUTT against Grid2 | -0.515
GGAGAAAUAACUGAAAUUCTT against Klhl13 | -0.816
CCUCAAGGAACUGAAUGCCTT against Olfr1320 | 0.0261
GGAACACAAAGGUAAGAAATT against Raf1 | 0.0798
CGACGCAUUGAGGCAAUCUTT against Camsap3 | -0.483
GCCAAGACCAUUCAGCCUUTT against Zfp579 | -0.394
GCCCAACUAAGCAAUAAUATT against Fam216b | 0.395

From PubChem BioAssay AID1508600 (Functional Genomics Laboratory (NCATS/FGL), 2020)
